Screens as filed in PubChem.
Cruzain noTriton: inhibitors of Trypanosoma cruzi cruzain without detergent; AID 1476; P25779; 200,000 compounds, 2.3% hits; Potency, µM, most hits filed as inhibitors; purified cruzain, Z-FR-AMC fluorescence, no detergent; note: nearly all actives have a fitted effect of over 40% in size
Target sequence (P25779 123-467 limits assumed): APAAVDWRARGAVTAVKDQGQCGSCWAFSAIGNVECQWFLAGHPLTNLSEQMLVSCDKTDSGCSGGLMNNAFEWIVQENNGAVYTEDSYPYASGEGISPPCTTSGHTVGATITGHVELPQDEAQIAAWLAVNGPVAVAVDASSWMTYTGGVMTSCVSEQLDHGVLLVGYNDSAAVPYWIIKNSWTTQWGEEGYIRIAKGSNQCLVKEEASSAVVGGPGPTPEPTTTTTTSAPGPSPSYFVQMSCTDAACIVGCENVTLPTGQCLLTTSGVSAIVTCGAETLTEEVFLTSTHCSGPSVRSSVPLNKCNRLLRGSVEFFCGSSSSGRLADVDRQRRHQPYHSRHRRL
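Purified cruzain at 1.5 nM, pre-incubated 15 min with compound at room temperature in 100 mM sodium acetate pH 5.5, 5 mM DTT, 0.00005% Triton X-100. Reaction started with 2 uM Z-FR-AMC; AMC fluorescence increase over 60 s gives rate.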
Cruzain inh Det: inhibitors of Trypanosoma cruzi cruzain with detergent | P25779 | purified cruzain, Z-FR-AMC fluorescence, 0.01% Triton | Potency, µM, actives largely listed as inhibitors | 200,000 compounds, 0.43% hits | AID 1478; note: nearly all actives have a fitted effect of over 40% in size
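Cruzain (1.5 nM) preincubated 15 min at RT with compound in 100 mM sodium acetate pH 5.5, 5 mM DTT, 0.01% Triton X-100. Reaction started with 2 uM Z-FR-AMC; AMC fluorescence (ex 360/em 450 nm) change over 60 s gave rate.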
NS1 inh: inhibitors of influenza NS1 protein function | Potency, µM (titrated, usually from 46.1 µM) | 270,000 compounds, 0.4% hits | AID 2326; calls by dose curve; note: actives are rising curves; nearly all actives have a fitted effect of over 50% in size
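Growth recovery, yeast-based: influenza A NS1 expressed in S. cerevisiae causes slow growth, and suppressors are detected by OD600. The parent strain without NS1 is used as positive control.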
Of the large screens only hits and unclear results are named; the others gave an inactive call. This is one part of a sample in which hits are shown more often than they occur. Unless noted, calls come from the whole dose curve; as a rule, active = well fitted curve in the direction sought with a large enough effect; inconclusive = small, poorly fitted or top-dose-only effect, or another doubt; inactive = no such curve, though single readings can be large; an effect the other way counts as inactive or inconclusive.

CC(C)(C)C1CCc2oc3ccc(NS(=O)(=O)c4cc(Cl)ccc4Cl)cc3c2C1 (stereo not given)	Cruzain noTriton 4µM (no result: NS1 inh)
COC(=O)c1c(NC(=O)CSc2nc3ccccc3c(=O)n2Cc2ccco2)sc(C)c1C	Cruzain noTriton 25.1µM
CCn1c(COc2ccc3c(c2)CCCC3)nnc1SCC(=O)Nc1nccs1	Cruzain noTriton 7.9µM
COc1ccc(CN2CC(C(=O)NCCc3ccccc3)CC2=O)cc1 (stereo not given)	none
CCc1nnc(NC(=O)CSCc2cc(=O)n3nc(C(C)C)sc3n2)s1	none (no result: Cruzain noTriton, Cruzain inh Det)
CC(=O)NC(Cc1ccccc1)C(=O)OCC(=O)c1ccc(Br)cc1 (stereo not given)	none
COc1ccccc1C(=O)Nc1cc(Cl)ccc1-n1cncn1	none (no result: Cruzain noTriton, Cruzain inh Det)
Cc1ccc2oc(-c3ccccc3C(=O)O)cc(=O)c2c1	none
COC(=O)c1c(NC(=O)c2ccc(Br)s2)sc2c1CCC2	Cruzain noTriton 10µM
Cc1ccc(NC(=O)Cn2nnc3sc(-c4ccccc4)cc3c2=O)cc1Cl	Cruzain noTriton inconclusive (no result: NS1 inh)
CN(C)S(=O)(=O)c1cccc(C(=O)N2CCc3ccccc32)c1	none
COc1ccc(C)cc1Nc1nc(-c2c[nH]c3ccccc23)cs1	Cruzain noTriton 16µM, NS1 inh inconclusive
Cc1c(NC(=O)c2ccc(Cl)cc2)cc(C(C)C)c(O)c1S(=O)(=O)c1ccc(Cl)cc1	Cruzain noTriton 31.6µM (no result: NS1 inh)
CC(C)(C)C1CCc2oc3ccc(NS(=O)(=O)c4ccc(C(=O)O)cc4)cc3c2C1 (stereo not given)	Cruzain noTriton inconclusive (no result: NS1 inh)
CC1(c2ccccc2)CC(C)(C)N2C(=O)/C(=C3\SC(=S)NC3=O)c3cccc1c32 (stereo not given)	Cruzain noTriton 7.94µM
CC1(C)Cc2ccccc2C(NNC(=O)c2ccncc2)=N1	none
Cc1ccc(C(c2c(C)[nH][nH]c2=O)c2c(C)[nH][nH]c2=O)cc1	none (no result: Cruzain noTriton, Cruzain inh Det)
N#Cc1ccc(-c2cccs2)nc1SCC(=O)Nc1cccc(C(F)(F)F)c1	Cruzain noTriton 20µM (no result: NS1 inh)
Cc1nn(C)c(C)c1NC(=O)c1ccccc1NC(=O)Nc1ccccc1	none (no result: Cruzain noTriton, Cruzain inh Det)
O=C(Oc1ccc(C(=S)N2CCOCC2)cc1)c1ccccc1[N+](=O)[O-]	none (no result: Cruzain noTriton, Cruzain inh Det)
CC(=O)Nc1ccc(S(=O)(=O)NCc2ccc(C(=O)NC(C)c3ccccc3)cc2)cc1 (stereo not given)	none
COc1ccccc1[C@@H]1C(c2ccc(F)cc2)=NN(c2ccc(Br)cc2)[C@H]1C(=O)N1CCOC1=O	Cruzain noTriton 25.1µM (no result: NS1 inh)
N#Cc1c(N)nc(SCC(=O)C23CC4CC(CC(C4)C2)C3)c(C#N)c1-c1ccc(Cl)cc1	Cruzain noTriton 3.98µM
COc1ccc(OC)c(Nc2nc(-c3cccs3)cs2)c1	Cruzain noTriton inconclusive, NS1 inh inconclusive
O=[N+]([O-])c1ccc(-c2cn(-c3ccc(Cl)cc3)c(=S)[nH]2)cc1	Cruzain noTriton inconclusive
CSc1nc(N)nc(SCC(=O)C23CC4CC(CC(C4)C2)C3)c1C#N	none
CCC1CCc2c(sc(NC(=O)C3c4ccccc4Oc4ccccc43)c2C(N)=O)C1 (stereo not given)	Cruzain noTriton 25µM
CCCc1nc2ccccc2c(=O)n1-c1cccc(OC)c1	none
CCOC(=O)c1c(NC(=O)CSc2ncnc3ccccc23)sc(C(C)=O)c1C	Cruzain noTriton inconclusive
CCOC(=O)c1c(NC(=O)CCNCc2ccco2)sc2c1CCC2	none (no result: Cruzain noTriton, Cruzain inh Det)
CCCCn1c(-c2cccnc2)nc2cc3[nH]c(=O)c(C(C)C)nc3cc21	none (no result: Cruzain noTriton, Cruzain inh Det)
CCOC(=O)c1ccc(N=C2C(=S)N(c3ccc(C(=O)OCC)cc3)C(=N)N2/N=C/c2ccccc2)cc1	Cruzain noTriton 12.6µM
Cc1sc2nc(SCC(=O)NCc3ccco3)n(Cc3ccccc3)c(=O)c2c1C	none
CCN(CC)c1ccc(C=C(c2nnnn2-c2ccc(C)cc2)c2nnnn2-c2ccc(C)cc2)cc1	Cruzain noTriton 32µM
COc1ccc(/C(C)=N/OC/C(O)=C(\C#N)c2nc3ccccc3[nH]2)cc1	Cruzain noTriton 5µM
O=C(N/N=C/c1c[nH]c2ccccc12)c1cc(-c2ccccc2)n[nH]1	none
CCC(=O)NC(=S)Nc1ccc(NC(=O)c2ccc(C)c([N+](=O)[O-])c2)cc1	Cruzain noTriton 10µM, NS1 inh inconclusive
O=c1oc2ccc(Br)cc2cc1-c1csc(-c2ccccc2)n1	none (no result: NS1 inh)
CCCOc1ccccc1NC(=O)/C=C/C(N)=O	none
O=S(=O)(c1ccc(Br)cc1)N1CCC2(CC1)OCCO2	none (no result: Cruzain noTriton, Cruzain inh Det)
O=C1C2Sc3[nH]c(=O)sc3C(c3ccccc3)C2C(=O)N1c1ccc(Cl)cc1 (stereo not given)	NS1 inh inconclusive
Cn1c(C(=O)N2CCN(c3nc4ccccc4s3)CC2)cc2sccc21	none
COc1ccc(C2c3c(oc4ccc(C)cc4c3=O)C(=O)N2c2cc(C)ccn2)cc1OC (stereo not given)	Cruzain noTriton inconclusive
Cc1c(-c2nsc(NC(=O)c3ccccc3)n2)nnn1-c1ccc(C(F)(F)F)c(Cl)c1	Cruzain noTriton 20µM (no result: NS1 inh)
O=C(O)c1cc[c]([Hg][Cl])cc1	none
O=C(CNc1cccc(Cl)c1)c1ccc(Br)cc1	none (no result: Cruzain noTriton, Cruzain inh Det)
COc1ccc(C(=O)N2CCC[C@@]3(CCN(Cc4ccccc4)C3)C2)cc1	none (no result: NS1 inh)
Cc1ccc(C(=O)c2no[n+]([O-])c2C(=O)c2ccc(C)cc2)cc1	Cruzain noTriton 25µM, Cruzain inh Det inconclusive
Cc1ccc(NC(=O)O/N=C2\CCCCC2c2ccc([N+](=O)[O-])cc2[N+](=O)[O-])cc1 (stereo not given)	Cruzain noTriton inconclusive
COc1ccccc1[C@@H]1C(c2cccc(C)c2)=NN(c2ccccc2)[C@H]1C(=O)N1CCOC1=O	Cruzain noTriton 15.8µM, NS1 inh inconclusive
COc1ccc(S(=O)(=O)N(CC(=O)N2CCOCC2)c2ccc(F)cc2)cc1OC	none (no result: Cruzain noTriton, Cruzain inh Det)
O=c1[nH]c(SCc2ccccc2)nc2c1cnn2-c1ccc(F)cc1	none (no result: Cruzain noTriton, Cruzain inh Det)
Cc1ccc(C)c(S(=O)(=O)N2CCN(C(C)C(=O)Nc3ccccc3-c3ccccc3)CC2)c1 (stereo not given)	none
CC(C)Oc1cccc(-n2c(CCc3c[nH]c4ccc(Br)cc34)nc3ccccc3c2=O)c1	Cruzain noTriton 32µM (no result: NS1 inh)
CCCCN(CCCNC(=O)c1cc(Nc2cccc(SC)c2)nc2ccccc12)Cc1ccccc1	Cruzain noTriton inconclusive (no result: NS1 inh)
Cc1cc(S(=O)(=O)N2CCCOC2CNC(=O)C(=O)NCCc2ccco2)ccc1F (stereo not given)	none (no result: Cruzain noTriton, Cruzain inh Det)
CCc1cc2cc3c(cc2nc1SCC(=O)Nc1cc(C)on1)OCO3	Cruzain noTriton 25.1µM
COc1cc2c(cc1NC(=O)COC(=O)CNC(=O)c1ccccc1)oc1ccccc12	none (no result: Cruzain noTriton, Cruzain inh Det)
COc1cc(OC)cc(-c2nnc(SCC(=O)N3CCCc4ccccc43)o2)c1	Cruzain noTriton inconclusive
CCOC(=O)CC(=O)CSc1nc(N)c(C#N)c(-c2ccc(Cl)cc2)c1C#N	Cruzain noTriton 31.6µM
COc1cccc(C(=O)NC2CC(C)(C)Cc3c2cnn3-c2cccc(F)c2)c1OC (stereo not given)	none (no result: Cruzain noTriton, Cruzain inh Det)
CCCOC(=O)c1c(NC(=O)C2c3ccccc3Oc3ccccc32)sc2c1CCCC2	Cruzain noTriton 25µM (no result: NS1 inh)
NC(=O)Cn1c(=O)n(Cc2ccco2)c(=O)c2c3c(sc21)CCCCC3	none
CCn1c(C(=O)NCc2ccc(F)cc2)cc2oc3ccccc3c21	none (no result: NS1 inh)
CC1CCN(c2ccc(-c3nc(-c4ccccc4)no3)cc2[N+](=O)[O-])CC1	none (no result: NS1 inh)
CC(=O)CSc1nc(N)c(C#N)c(-c2cccs2)c1C#N	none
COc1ccc(-n2c(Cc3cccn3C)nnc2SCC(=O)NCc2ccccc2Cl)cc1	none
